Screening data deposited in PubChem by National Center for Advancing Translational Sciences (NCATS).
Shown are actives, neighbours in structure and some others; about 2.4% of the full set was active somewhere.
GLP-1R agonist – agonists of human GLP-1 receptor; P43220; HEK293 GLP-1R CRE-luciferase, luminescence, 4-6 h; cells express a hypersensitive GLP-1R form; Potency, µM (top dose mostly 45.6 µM), inactives show at the highest dose activation, actives largely listed as activators; 380,000 compounds, 0.007% hits; AID 624172; also: potency is read from the fitted curve at half-maximal effect; % of control where 0% means no effect
Target sequence (P43220 whole entry, looked up): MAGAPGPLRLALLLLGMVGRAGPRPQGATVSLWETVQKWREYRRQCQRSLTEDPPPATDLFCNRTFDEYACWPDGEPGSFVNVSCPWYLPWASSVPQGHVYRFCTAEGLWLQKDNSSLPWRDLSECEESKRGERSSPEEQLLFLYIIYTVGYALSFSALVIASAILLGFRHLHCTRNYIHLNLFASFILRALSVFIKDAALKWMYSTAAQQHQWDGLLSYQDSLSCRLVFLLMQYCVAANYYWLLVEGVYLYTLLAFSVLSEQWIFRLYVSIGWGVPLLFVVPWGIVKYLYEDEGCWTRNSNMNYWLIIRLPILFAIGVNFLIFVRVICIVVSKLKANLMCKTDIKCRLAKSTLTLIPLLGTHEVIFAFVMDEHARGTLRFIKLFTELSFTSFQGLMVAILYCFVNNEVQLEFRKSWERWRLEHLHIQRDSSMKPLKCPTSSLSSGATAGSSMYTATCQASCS
TRHR PAM – allosteric enhancers of human TRH receptor; P34981; TRHR cells, fluo-8 calcium fluorescence, EC20 TRH enhancement; enhancement, % at 2 µM; 360,000 compounds, 0.66% hits; in the data active = enhancement above about 30%; also: 0% is about no effect
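TRHR-expressing cells loaded with fluo-8 calcium dye were read kinetically (ex 480/em 530) during compound addition, then stimulated with an EC20 of TRH (10 nM final). Enhancement of the Gq-mediated intracellular calcium response was scored.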
HEK293 tox – cytotoxicity counter-screen for GLP-1 receptor inverse agonists. HEK293 cAMP-luciferase reporter cells, luminescence, 24 h. Potency, µM (highest dose often 38.3 µM), for the others: at the top dose activity change, negative = inhibition, usual class: inhibitors. 410,000 compounds, 0.13% hits;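 also: loss of luciferase light is scored as toxicity; potency is read from the fitted curve at half-maximal effect; % is scaled to controls: 0 for no effect and ±100 for the full control effect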
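To flag toxic compounds, the library was rerun on cells for 24 hr at 37 deg C and 5% CO2. Viability-linked luminescence was captured 12 min after adding luciferase detection reagent.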
PTHR1 ag – agonists of human PTHR1 parathyroid hormone receptor; HEK293 GP2 PTHR1 cells, GloSensor cAMP luminescence, 1 h; AID 743266; 410,000 compounds, 0.075% hits; Potency, µM (highest dose often 115 µM), inactives show at the top dose activation, usual class: activators; Q03431; also: potency is read from the fitted curve at half-maximal effect; nearly all actives have a fitted effect of over 55% in size
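HEK-293-derived GP2 cells expressing PTHR1 and a GloSensor cAMP reporter, 3,000/well, plated overnight, given luciferin plus IBMX (each 0.5 mM as added) for 1 h at 37 °C, then compound for 1 h at 37 °C. Luminescence was read after 15 min at room temperature.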
TRHR agonist – activates the human TRH receptor; P34981; TRHR cells, calcium flux fluo-8, FDSS agonist mode; activation, % at 2 µM; 360,000 compounds, 0.18% hits; AID 493084; in the data active = activation above about 30%; also: 0% is about no effect
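Fluo-8-loaded TRHR cells; 10 s baseline, compound added, kinetic Ca2+ fluorescence read 1/s, agonist mode.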
GLP1R inv ag – acts as inverse agonist at human GLP-1 receptor; HEK293 GLP-1R CRE-luciferase, luminescence, 24 h; GLP-1R form is constitutively active; Potency, µM (highest dose often 38.3 µM), inactives show top-dose activity change, negative = inhibition, most hits filed as inhibitors; 410,000 compounds, 1.6% hits; AID 624417; also: potency is read from the fitted curve at half-maximal effect; % is scaled to controls: 0 for no effect and ±100 for the full control effect; nearly all actives have a fitted effect of over 55% in size
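Seeding at 200 cells/uL, 12 h culture, 24 hr compound treatment, then luciferase reagent and a luminescence read; cells are HEK293 stably expressing a constitutively active GLP-1R plus cAMP-responsive luciferase.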
The depositor's hits bear a star; i = inactive; ? = inconclusive; · = not tested or not shown; [ ] = dose if it differs, or a comment. Unless noted, calls follow the shape of the dose curve; as a rule, active = well fitted curve in the direction sought with a large enough effect; inconclusive = small, poorly fitted or top-dose-only effect, or another doubt; inactive = no such curve, though single readings can be large; an effect the other way counts as inactive or inconclusive.

SMILES | GLP-1R agonist | TRHR PAM | HEK293 tox | PTHR1 ag | TRHR agonist | GLP1R inv ag
O=C(Nc1cccnc1)C1=NN(C2CCS(=O)(=O)C2)C(=O)CC1 (configuration not stated) | -1% | 39* | -3% | i | 0 | -20%
COc1ccccc1-c1cc(NC(=O)COc2ccc(C)c(C)c2)n(-c2ccccc2)n1 | · | 2 | 9% | i | 1 | 16%
COc1ccc(NC(=O)c2sc(=O)n(Cc3cccc(C(F)(F)F)c3)c2C)cc1OC | -5% | · | -29% | -86% | · | ?
CCN1CCN(c2cc(C)c3cc(NC(=S)NCCN(C)C)ccc3n2)CC1 | -3% | -2 | ? | i | 1 | 3.5µM*
Cc1c(C(=O)Nc2ccc(C(=O)O)cc2)nnn1-c1ccccc1 | · | -4 | 2% | -23% | 0 | 1.8µM*
CCN(CC)CCNC(=O)c1ccc(NC(=O)COc2ccc3c(c2)CCC3)cc1 | 7% | 1 | -16% | 22% | 0 | 4.5µM*
CCOc1ccccc1C(=O)NCC(=O)OCC(=O)NCCc1ccc(S(N)(=O)=O)cc1 | 4% | 13 | 54% | i | 0 | -1%
Cc1cc(C)cc(NC(=O)C(OC(=O)c2cccs2)c2ccccc2)c1 (configuration not stated) | 8% | -3 | 3% | 0% | 0 | 10µM*
C=CCc1cc(OC)ccc1OCCOCCN1CCc2ccccc2C1 | 18% | 0 | 3% | i | 0 | 10µM*
Cc1cccc(-n2nc3c(c2NC(=O)c2c(F)cccc2F)CS(=O)(=O)C3)c1C | -5% | 0 | -4% | i | 0 | 18%
Oc1c(Cl)cc(CN2CCOCC2)c2cccnc12 | -3% | -1 | ? | -1% | 0 | ?
O=C(Cc1ccc(Cl)cc1)c1c[nH]c(C(=O)NCc2cccnc2)c1 | -7% | -3 | ? | i | 0 | 2.8µM*
COc1ccc(NC(C)C(=O)N/N=C/c2ccccc2OCc2cccc(Br)c2)cc1 (configuration not stated) | 20% | 34* | -22% | -7% | 0 | ?
CCN1CCN(c2cc(=O)n(C3CCCCC3)c(=O)[nH]2)CC1 | 13% | 34* | 3% | i | 0 | 3%
COc1ccc(C(O)c2nc(-c3cc(F)cc(Cl)c3)cs2)cc1 (configuration not stated) | 25% | · | -5% | i | · | ?
COc1ccc(Cl)cc1NC(=O)c1ccc2nc(Cc3ccccc3)oc2c1 | · | -3 | 1% | -10% | 1 | ?
CNCCC=C1c2ccccc2CCc2ccccc21 | 11% | -4 | -18% | -5% | 1 | 6.3µM*
CC(=O)Nc1nnc(-c2c(-c3ccccc3Cl)noc2C)o1 | 1% | 0 | 10% | -2% | 1 | 9%
C[N+](C)(C)CC/C=C1/c2ccccc2CSc2ccccc21 | -5% | 6 | -9% | i | -1 | -5%
CCN(CC(=O)Nc1ccc(NC(C)=O)cc1)C(=O)c1ccc(=O)[nH]c1 | 1% | -3 | -12% | i | 0 | -2%
CCC(C)Sc1cccc(-c2nc3cc(C)ccn3c2NC2CCCCC2)c1 (configuration not stated) | 2% | · | ? | -84% | · | 5µM*
COc1ccc(C(=O)Nc2ccc(C)cn2)c(OC)c1 | -18% | 7 | 8% | -77%[57.5 µM] | 0 | 2µM*
CCN(CC)CC(O)c1ccc2ccc3ccc(O)cc3c2c1 (configuration not stated) | -4% | · | ? | -24% | · | 11µM*
COc1ccc2cc1Oc1ccc(cc1)CC1c3c(cc(OC)c4c3Oc3cc5c(cc3O4)CCNC5C2)CCN1C (configuration not stated) | -6% | 1 | 11µM* | i | -1 | 5.6µM*
O=C(NC1CCN(C(=O)N2c3ccccc3Sc3ccccc32)CC1)c1ccccc1Cl | -3% | 4 | -1% | -68% | 2 | 10µM*
SMILES | GLP-1R agonist | TRHR PAM | HEK293 tox | PTHR1 ag | TRHR agonist | GLP1R inv ag
CC(C)CC(=O)Nc1c(C(=O)N2CCN(Cc3ccccc3)CC2)oc2ccccc12 | 8% | -18 | -12% | i | 0 | ?
COc1ccc(OC)c(CNC(=O)c2c(C)oc3ncn(C)c(=O)c23)c1 | · | -7 | 8% | -15% | 0 | 15%
COc1ccccc1NC(=O)CC1CCCC1 | 9% | 4 | 2% | -2% | 0 | 11%
CCOC(=O)c1ccc(N2NC(=O)/C(=C/c3ccc(OC(=O)c4ccco4)c(OC)c3)C2=O)cc1 | · | -5 | · | · | 1 | ·
Clc1cccc(-n2ncc3c(NC4CCCCCC4)ncnc32)c1 | · | 3 | -32% | -37% | 0 | 10µM*
CCCN(CC(=O)Nc1ccccc1OC)C(=O)c1ccc2[nH]c3c(c2c1)CC(C)CC3 (configuration not stated) | -21% | 10 | -7% | -21% | 1 | 10µM*
Cc1ccc(OCc2nnc(SCC(=O)c3cccs3)n2-c2ccccc2)cc1C | 15% | 1 | -5% | -1%[57.5 µM] | 1 | 10µM*
COc1ccc(-n2nc3ccc(NC(=O)c4c(OC)cccc4OC)cc3n2)cc1 | · | 6 | 2% | -26% | -2 | 1%
COc1cc(OC)c(OC)cc1/C=N/n1c(-c2n[nH]c3c2CCC3)n[nH]c1=S | 17% | 4 | -17% | i | -1 | 0%
CC(C)c1ccc(NC(=O)c2cc(S(=O)(=O)NCc3ccccc3Cl)ccc2F)cc1 | · | 8 | ? | -17% | 0 | 6.3µM*
CCCS(=O)(=O)c1nc(S(=O)(=O)c2ccc(C)cc2)c(N2CCCC(C)C2)s1 (configuration not stated) | 0% | -8 | -4% | -20% | 0 | 13µM*
